The full list was thinned out, with hits kept by preference.
Pf Dd2 growth: Plasmodium falciparum Dd2 growth inhibition; P. falciparum Dd2 growth, SYBR Green, 72 h; Potency, µM (doses to about 28.9 µM), without a hit: at the top dose activity, negative = inhibition, most hits filed as inhibitors; actives 4.3% (n = 120,000); AID 1347417; active means well fitted inhibition curve with a large enough effect;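 further: plate controls were DMSO vehicle for no effect and reference drug for full effect; nearly all actives have a fitted effect of over 65% in size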
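Infected erythrocytes (Dd2, 0.3% parasitemia, 2.5% hematocrit final) are added to compound in RPMI-1640/Albumax II medium, grown 72 h at 37C in low oxygen, then lysed with saponin/Triton-X containing SYBR Green and read by fluorescence.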
Starred values were filed as active, the others as inactive; i = inactive; [ ] = another dose, or the depositor's remark. Potency means the concentration at half of the fitted maximal effect.

SMILES	Pf Dd2 growth
Cc1ccc(C(=O)N2CCC3(CC2)N=C(c2ccccc2)NO3)cc1	i
CCN(Cc1cccnc1)C(=O)c1cc(-c2cnn(CC)c2)nc2cc(C)ccc12	-27%
Cc1c(Cl)cccc1NC(=O)Cn1c(=O)n(Cc2nc(-c3ccccc3)no2)c(=O)c2cc3c(cc21)OCO3	-12%
COc1ccc(C(=O)N2CC(c3nnc(C(C)C)o3)C3(CCOCC3)C2)cn1 (configuration not stated)	16%
Cn1cc(-c2ccc(F)cc2)cc1C(=O)O	-9%
O=C(c1cncnc1)N1C[C@@H](COCC2CC2)[C@H](c2ccncc2)C1	21%
O=C(c1cc2ccc3cccnc3c2[nH]1)N1CCN(c2cccc(C(F)(F)F)c2)CC1	i
CC1(C(=O)NCc2cc(F)ccc2F)CCCCC(=O)N1 (configuration not stated)	i
CCOc1cc(C2Sc3ccccc3NC3=C2C(=O)c2ccccc23)ccc1O (configuration not stated)	11µM*
COc1ccc(-c2cn3nc(N4CCCC(C(=O)Nc5cc(Cl)ccc5OC)C4)sc3n2)cc1 (configuration not stated)	-9%
O=C1[C@@H]2C[C@@H](CN2C2COC2)Oc2ccccc2N1Cc1ccc(OC(F)(F)F)cc1	i
O=C(CC(c1cccs1)N1Cc2ccccc2C1=O)Nc1ccc(F)c(Cl)c1 (configuration not stated)	-30%
O=C(CCC1CCCC1)N1CCC2(CC1)CC(N(Cc1ccc(F)cc1)C1CC1)CCO2 (configuration not stated)	3.5µM*
CCNC(=O)Cc1ccc(N(Cc2ccc(C)cc2)C(=O)c2ccco2)cc1	i
CC(=O)N1CCN(c2cc(-c3noc([C@@H]4CCCN4Cc4ccccc4C)n3)ccn2)CC1	13µM*
O=C(Cc1c[nH]c2ncc(-c3ccsc3)cc12)NCc1cccnc1	i
Cc1ccc(OCC(=O)NCC2Cn3cccc3C(=O)N2C)cc1 (configuration not stated)	-5%
COc1ccc(C(=O)NCCn2cc(SCC(=O)Nc3ccc(F)cc3)c3ccccc32)cc1	i
Cc1nc(-c2cccc(Cl)c2)n(CC(=O)Nc2ccccc2F)c(=O)c1CCO	-5%
O=C(NC1CCCCC1)N[C@H]1C[C@H]2C(=O)N3CCC[C@@H]3C(=O)N2C1	-9%[44.1 µM]
COc1cc(C)cc(OC)c1C(C(=O)O)N1CCN(CC2CC2)CC1 (configuration not stated)	7%
CN(Cc1ccccc1C(F)(F)F)S(C)(=O)=O	-5%[44.1 µM]
CCOc1ccc(CCNC(=O)Cn2ncn3c(cc4sc(C)cc43)c2=O)cc1OCC	-12%
Cn1ccnc1C(=O)N1CC(F)(F)C[C@H]1c1nc(C2CC2)no1	22%
COc1cccc(NC(=O)C2CCCN(S(=O)(=O)c3c(C)nn(C)c3C)C2)c1 (configuration not stated)	-5%
SMILES	Pf Dd2 growth
CC(=O)N(Cc1cccnc1)c1nc2c(C)c(C)ccc2s1	i
CC(C)NC(=O)N1CCC2(CC1)CN(C(=O)c1ccc3[nH]ccc3c1)Cc1ccccc1O2	13µM*
Cc1nn(-c2ccc(C(C)C)cc2)c(C)c1[C@@H]1C=C[C@@H](NC(=O)NC2CCCCC2)C1	10µM*
CCN(CC)c1cc(CCC(=O)NCCc2ccccn2)ccn1	-13%
O=C1CCC(CCC(=O)N2CCC(c3ccc(F)cc3)C2)(Cc2ccc3ccccc3c2)N1 (configuration not stated)	-20%
O=c1[nH]nc2n1CCN(CC1CCCCC1)CC2	42%
CCCC(=O)N1Cc2ccccc2CC2(CCN(Cc3cccnc3)C2)C1 (configuration not stated)	11µM*
O=C(Nc1ccccc1)C1=NO[C@@H]2CN(Cc3ccc(O)c(Cl)c3)C[C@H]12	i
CCc1noc(CN2CCOc3c(O)cc(-c4ccccc4C)cc3C2)n1	i
O=C(CCC[C@@H]1[C@H]2CCCN3CCC[C@@H](CN1C(=O)c1ccccc1)[C@@H]23)N1CCCCC1	-4%
CCc1noc(-c2cn(C3CCN(C(=O)c4ccc(C)cc4)CC3)nn2)n1	i
COCC(=O)N1CCC(Oc2ccccc2-c2nc(C3CCOCC3)no2)C1 (configuration not stated)	i
O=C1COCC2(CN1Cc1c(F)cccc1Cl)CN(c1ccc(C(F)(F)F)cn1)C2	i
CCOc1ccc(N(CC)C(=O)CCc2nc(-c3ccccc3F)no2)cc1	47%[0.594 µM]
O=C(Cc1cccc(Cl)c1)NC1CCN(c2cc(-c3cccs3)[nH]n2)C1 (configuration not stated)	i
Cn1nccc1C(=O)N[C@@H]1CN(c2ncccn2)C[C@H]1CO	2.5µM*
CCOc1ccc(CCNC(=O)CCc2c(C)nc3c(c(C)nn3-c3ccc(C)c(C)c3)c2C)cc1	3%
CS(=O)(=O)N(C1CC1)C1CCOC2(CCN(C(=O)COc3ccc(F)cc3)CC2)C1 (configuration not stated)	i
COc1ccccc1C(=O)Nc1ccc(C(O)[C@H]2COCC(=O)N2)cc1 (some centres not stated)	-3%[44.1 µM]
CC(C)(C)OC(=O)N1CCC(c2c(C(=O)NC3CCCCC3)cnn2-c2cccc(Cl)c2)CC1	8.9µM*
CN(C)c1cc(=O)c2ccnc(-c3cccc(C(F)(F)F)c3)c2o1	i
COCC(=O)N1CCN(S(=O)(=O)c2ccccc2)C[C@@H]1C(=O)N[C@H](Cc1cccnc1)C(=O)OC	-10%
Cc1ccc(Cn2c(C3CCN(C(=O)c4ccc(C(C)(C)C)cc4)CC3)n[nH]c2=O)cc1	2.5µM*
CC(=O)N1CCCN(CC[C@H]2CN(C(=O)C3CCCCC3)CC[C@H]2CC(=O)O)CC1	15%[44.1 µM]
CCc1cc(=O)n(CC(=O)Nc2cc(OC)c(OC)c(OC)c2)c(-c2ccccc2)n1	11µM*
SMILES	Pf Dd2 growth
O=C(NC1CC1)c1ccc2nnc(-c3ccc(F)cc3)n2c1	10%[44.1 µM]
CC(=O)N1CCN(C(=O)c2cnc3c(c2)N(C(=O)Cc2ccc(C(C)C)cc2)CCC3)CC1	-12%
COC(=O)c1sc2cccc(F)c2c1S(=O)(=O)Nc1ccc(C)cc1Cl	62%
Cc1ccc(Cl)cc1-n1ncc2c(NCCCc3ccccc3)ncnc21	20%
O=C1NCc2ccccc2CC12CCCN(Cc1ccncc1)C2 (configuration not stated)	-21%
Cc1ccc(CNC(=O)c2cnn(-c3ccc(F)cc3F)c2C2CCN(C(=O)OC(C)(C)C)CC2)cc1	11µM*
CN(C)C(=O)N1CCC2(CC1)CN(C(=O)CCCN)Cc1ccccc1O2	10%
CCCCNC(=O)c1cc(NC(=O)CC)cc2nc(C)ccc12	-2%
O=C(Nc1nccs1)c1ccc2c(c1)OCCN(c1ccccc1)C2	10µM*
CCc1nc2c(c(-c3ccc(Cl)cc3)n1)CCN(C(=O)c1ccc(OC)cc1)CC2	i
CCc1ncc(C(=O)N[C@@H]2c3ccccc3C3(CCNCC3)[C@H]2OC)cn1	1%
Cc1ccc(-c2cccc(C=O)c2)c(C)c1	4%[44.1 µM]
COC(=O)c1c(-c2ccc(Cl)cc2)noc1N1CCN(c2cccc(C)c2C)CC1	4.5µM*
CCOC(=O)CSc1nc2cc3c(cc2c(=O)n1CCCCCC(=O)NCc1ccc2c(c1)OCO2)OCO3	i
CCCN(C(=O)c1nn(-c2ccc(OC)c(Cl)c2)c(=O)c2c1c1ccccc1n2C)c1ccccc1F	4%
Cc1ccc(OCC(=O)OCc2cc(=O)n3nc(C4CCCCC4)sc3n2)cc1	i
